Experimental data published in ChEMBL document CHEMBL4513216, “Probing the Open Global Health Chemical Diversity Library for Multistage-Active Starting Points for Next-Generation Antimalarials” (ACS Infect Dis, 2020).
Among all 68,000 compounds or so, about 2,700 (4%) showed an effect of 50% or more. Many of the other results were omitted from the sample, so strong results are more common in it than they were.

Each compound was assayed on Plasmodium berghei (assay: Screen against P. berghei liver stage (PbLuc), transformed with Luciferase, at 2uM). Conditions: tested at 2 uM.
Format: functional, HepG2
For `CCCN(CC(=O)NC)C(=O)c1ccc(-c2nc(C)cs2)cc1`, the INHIBITION was 46.98%. `CC(C)(C)CC(=O)NCC(=O)Nc1ccn(Cc2ccccc2)n1` showed an INHIBITION of 43.87%. `CN1CC2(CCN(C(=O)CCc3nc4cccnc4n3C)C2)OC1=O` (stereo not drawn) gave an INHIBITION of -31.03%. Compound `Cc1ccc(-c2ncc(C(=O)N3CCC[C@H](N)C3)c(O)n2)cc1` has an INHIBITION of 63.1%. For `CCCn1nc(C2CCNCC2)n(Cc2ccccc2)c1=O`, the INHIBITION was 26.92%. With `Cc1nc(C)c(C(=O)N2CCCC(n3ccnc3C)C2)s1` (stereo not drawn) the INHIBITION was 45.49%. For `Cc1cc(C)n(C2CN(Cc3noc(-c4ccccc4)n3)C2)n1`, the INHIBITION was 1.34%. `CCN1CCN(CC(O)c2cc(Cl)ccc2Cl)CC1` (stereo not drawn) showed an INHIBITION of -31.79%. In the case of `CN1C(=O)[C@@H]2CC[C@H]1CN(c1ncnc3ccsc13)C2`, the INHIBITION is reported as 14.82%. In the case of `Cc1ccc(N(C)CC(O)COCc2ccccc2F)c(C)c1` (stereo not drawn), the INHIBITION is reported as 25.92%. For `CCC[C@@H]1CN(Cc2cc3c(cc2OC)OCCO3)C[C@H]1C(=O)O`, the INHIBITION was 19.59%. `CCc1cc2c(N3CCCC(c4cc(C(N)=O)[nH]n4)C3)ncnc2s1` (stereo not drawn) showed an INHIBITION of -126.83%. `Cc1n[nH]c(C)c1-c1nccnc1CC1CCCN(C)C1` (stereo not drawn) gave an INHIBITION of 31.98%. Compound `CNC(=O)CCN(C)CC1(c2ccc(Br)cc2)CC1` has an INHIBITION of -43.52%. `O=C(Nc1ccccc1)N1CCn2nnc(COc3cccnc3)c2C1` showed an INHIBITION of 11.72%. In the case of `CN(C)CCOCc1nnc2n1CCN(Cc1ccsc1)C2`, the INHIBITION is reported as 20.2%. `CNC(=O)COc1ccccc1CNCc1c(C)noc1C` showed an INHIBITION of 57.75%. `Cc1cc(CN2CCc3nn(C)c(=O)cc3C2)on1` showed an INHIBITION of -2.31%. `CCc1nnc(SC2CCCN(c3cnn(C)c3)C2=O)n1C` (stereo not drawn) showed an INHIBITION of 11.87%. Compound `O=C1CC(c2ccncc2)C2(CCN(Cc3ccc(F)cc3)CC2)N1` (stereo not drawn) has an INHIBITION of 6.03%. `Cc1cc(CN(C)C2CCCN(c3cccnn3)C2)on1` (stereo not drawn) gave an INHIBITION of 13.35%. With `O=C(CN1CC(c2nc(C3CC3)no2)C1)N1CCOCC1` the INHIBITION was 56.9%. With `O=C(CCO)N[C@H]1CN(CC2CCC2)C[C@@H]1c1ccccc1` the INHIBITION was 75.86%. `O=C(C1CCC1)N1CCC2(CCCN2CC2CC2)CC1` was tested, and the INHIBITION was 55.66%. With `CC(C)c1nn(C)c(N(C)C)c1CNCCC(=O)NC1CCCCC1` the INHIBITION was 39.72%. With `Cc1ccccc1C(C)NC(=O)Cc1c(C)nc2cc(=O)[nH]n2c1C` (stereo not drawn) the INHIBITION was -18.39%. For `COc1ccccc1CC(=O)N1CCC(NCc2ccncc2)CC1`, the INHIBITION was 44.71%. In the case of `Cc1cc(-c2cnn(CCNC(=O)c3cc[nH]n3)c2C2CC2)on1`, the INHIBITION is reported as -2.47%. For `CCN1CCN(C2CCN(Cc3ccc(Cl)s3)CC2)C1=O`, the INHIBITION was 18.52%. Work on `CC(=O)N1CCCN(C(=O)CN(C)c2ccc(Cl)cn2)CC1` yielded an INHIBITION of 12.29%. In the case of `CC(C)CS(=O)(=O)N1C[C@@H]2C[C@H](C(=O)NCc3ccccc3)[C@H](C1)O2`, the INHIBITION is reported as 75.33%. Work on `CN(CCCOc1ccc(F)cc1)S(=O)(=O)c1cnn(C)c1` yielded an INHIBITION of -6.65%. For `Cn1cc(CN2CCc3ccc(=O)n(CC4CC4)c3CC2)cn1`, the INHIBITION was 23.68%. Compound `COCCN(C)C(=O)Cn1cccc(OC)c1=O` has an INHIBITION of -14.84%. For `Cc1cc(-c2cnc(C)nc2CN(C)C(=O)c2cc(C3CC3)on2)on1`, the INHIBITION was 51.57%. Compound `O=C(c1ccncc1)N1CCCC1C1CCN(Cc2ccccc2)CC1` (stereo not drawn) has an INHIBITION of 45.82%. Compound `CN1CC(=O)N(c2ccccc2)CC12CCN(CCO)C2` (stereo not drawn) has an INHIBITION of 65.73%. Work on `Cc1cc(C)n(CC2CCCN2C(=O)Cc2c(C)noc2C)n1` (stereo not drawn) yielded an INHIBITION of 51.19%. In the case of `CNS(=O)(=O)c1ccc(CNC(=O)c2cccc(C)n2)cc1`, the INHIBITION is reported as -9.17%. Work on `O=C(NCC1CC1)C1CN(C(=O)c2ccnnc2)CC12CCOCC2` (stereo not drawn) yielded an INHIBITION of 59.59%. In the case of `COc1cc2[nH]c(=O)c(CN3CCC[C@@H]3C(N)=O)cc2c(OC)c1OC`, the INHIBITION is reported as -30.15%. Compound `CCN1CCCC(NC(=O)c2ccc(C)[nH]c2=O)C1` (stereo not drawn) has an INHIBITION of -53.67%. `CN1[C@@H]2CC[C@H]1CN(C(=O)CCc1csc(N)n1)CC2` was tested, and the INHIBITION was 41.86%. `Cn1cnc(S(=O)(=O)NCC2(O)CCc3ccccc3C2)c1` (stereo not drawn) was tested, and the INHIBITION was 53.33%. With `c1cncc(OCc2n[nH]c3c2CN(Cc2cccs2)C3)c1` the INHIBITION was 14.94%. Compound `O=C(NCCc1cccs1)N1CCCC1CCCO` (stereo not drawn) has an INHIBITION of 8.03%. `Cc1cc(C2CCCN2C(=O)CN2CCc3ccccc32)on1` (stereo not drawn) gave an INHIBITION of 18.37%. With `Cc1nc(CN2CCCN(CC(=O)N(C)CCC#N)CC2)no1` the INHIBITION was -14.14%. For `CCN(CC(F)(F)F)C(=O)C1CCCN(Cc2nc(C)c(C)o2)C1` (stereo not drawn), the INHIBITION was 35.46%. For `c1cnc(-c2nc(CN3CCN(CC4CC4)CC3)cs2)nc1`, the INHIBITION was 24.88%. `CCc1nc(CN2CCCN(Cc3noc(C4CC4)n3)CC2)cs1` gave an INHIBITION of -17.17%. In the case of `CSc1c(CC(=O)O)n(C)c2ccccc12`, the INHIBITION is reported as -18.52%. Compound `CO[C@H]1CCN(Cc2cccs2)[C@@H]2CN(Cc3ccncc3)C[C@H]12` has an INHIBITION of -4.92%.
